In the library only some 11% were active in any assay of this set; here they are far more common.
VACV Venus inh – qHTS for Stage-Specific Inhibitors of Vaccinia Orthopoxvirus: Venus Reporter Primary qHTS | Potency, µM (series often up to 36.5 µM), inactives show top-dose activity change, negative = inhibition, most hits filed as inhibitors | AID 720580, 2013 | 330,000 compounds, 0.46% hits | Vaccinia virus Venus reporter expression, fluorescence; calls by dose curve; tested in A549 cells; note: % is set by controls: 0 for no effect and ±100 for the full control effect; nearly all actives have a fitted effect of over 30% in size
NS1 function inh – qHTS Assay for Inhibitors of Influenza NS1 Protein Function; Potency, µM (highest dose often 46.1 µM), inactives show top-dose activity, positive = more growth; 270,000 compounds, 0.4% hits; AID 2326, 2010; calls by dose curve; note: actives are rising curves; nearly all actives have a fitted effect of over 50% in size
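Compounds were scored for reversing the slow growth caused by influenza A NS1 in S. cerevisiae, measured by optical density at 600 nm. Assay medium contained 2% galactose at pH 6.0; NS1-free yeast of the same strain were the positive control.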
HCV inhibitor – qHTS Assay for Inhibitors of Hepatitis C Virus (HCV); Potency, µM (titrated, usually from 41.8 µM), without a hit: at the top dose activity change, negative = inhibition, hits mostly inhibitors; Huh7.5.1 HCVcc-Cre infection, luciferase reporter, 44 h; 340,000 compounds, 3.4% hits; AID 651820, 2012; note: % is set by controls: 0 for no effect and ±100 for the full control effect
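Infectious HCV cell culture screen: compound-treated cells (1,000/well, pre-plated 4 h) are infected with HCVcc-Cre at roughly 0.5 moi and grown 44 h. Infection is quantified by luciferase signal after 15 min substrate incubation at room temperature.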
VACV mCherry inh – qHTS for Stage-Specific Inhibitors of Vaccinia Orthopoxvirus: mCherry Reporter Primary qHTS | Potency, µM (titrated, usually from 36.5 µM), without a hit: at the top dose activity change, negative = inhibition, actives largely listed as inhibitors | 310,000 compounds, 0.63% hits | Vaccinia virus mCherry reporter infection, fluorescence; calls by dose curve; tested in A549 cells; note: % is set by controls: 0 for no effect and ±100 for the full control effect; nearly all actives have a fitted effect of over 35% in size
Pf growth 48h – Primary qHTS for delayed death inhibitors of the malarial parasite plastid, 48 hour incubation; P. falciparum luciferase growth in erythrocytes, 48 h; 310,000 compounds, 5.9% hits; Potency, µM (highest dose often 28.7 µM), for the others: at the top dose activity change, negative = inhibition, hits mostly inhibitors; note: % is set by controls: 0 for no effect and ±100 for the full control effect
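Cell-based growth assay: transgenic P. falciparum expressing firefly luciferase, cultured in red cells within RPMI 1640 containing 0.5% w/v Albumax, 24 mM bicarbonate and gentamycin. A drop in luciferase activity indicates inhibition.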
Pf growth 96h – Primary qHTS for delayed death inhibitors of the malarial parasite plastid, 96 hour incubation. P. falciparum luciferase reporter growth, 96 h. 320,000 compounds, 6.9% hits. Potency, µM (top dose mostly 28.7 µM), inactives show at the highest dose activity change, negative = inhibition, most hits filed as inhibitors. AID 504834, 2011; note: % is set by controls: 0 for no effect and ±100 for the full control effect
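Readout is luminescence from an integrated firefly luciferase in P. falciparum. Red cells, 2% hematocrit and 0.05% parasitemia final, were cultured with compound through two parasite generations (96 hours) at 37 C, 5% CO2.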
An asterisk follows results filed as active; [ ] = another dose, or the depositor's remark. Unless noted, calls come from the whole dose curve; as a rule, active = well fitted inhibition curve with a large enough effect; inconclusive = small, poorly fitted or top-dose-only effect, or another doubt; inactive = no such curve, though single readings can be large or run the other way. Potency is the fitted concentration of half-maximal effect.

What do the screens show for `COc1ccc(N(C)S(=O)(=O)c2c(C)[nH]c(=O)[nH]c2=O)cc1`?
NS1 function inh: -0.3%; HCV inhibitor: 5.4%; Pf growth 48h: 27.2%; Pf growth 96h: inconclusive

Results for COc1ccc(S(=O)(=O)c2ccc(OC)cc2)cc1 ?
VACV Venus inh: -5.2%; NS1 function inh: -17.0%; HCV inhibitor: 25.9%; VACV mCherry inh: 2.3%; Pf growth 48h: 9.0%

How did O=C(Nc1ccccc1-c1nnn(CC(=O)N2CCCc3ccccc32)n1)c1ccc(Cl)cc1 do in these assays?
VACV Venus inh: -15.8%; NS1 function inh: 2.8%; HCV inhibitor: 7.3%; VACV mCherry inh: -13.7%; Pf growth 48h: inconclusive; Pf growth 96h: 11.7µM*

Results for Cn1c(=O)c2c(nc(SCCN3CCCCC3)n2Cc2ccc(Cl)cc2)n(C)c1=O ?
VACV Venus inh: -19.9%; NS1 function inh: 1.3%; HCV inhibitor: 35.5µM*; VACV mCherry inh: inconclusive; Pf growth 48h: inconclusive

What do the screens show for `O=C(Nc1ccc(Cl)c([N+](=O)[O-])c1)C(Sc1ccccc1)c1ccccc1` (configuration not stated)?
VACV Venus inh: inconclusive; NS1 function inh: -31.5%; HCV inhibitor: inconclusive; VACV mCherry inh: -19.6%; Pf growth 48h: 13.1µM*; Pf growth 96h: inconclusive

What do the screens show for `Cc1nc(SCC(=O)N2CCN(c3ccccc3)CC2)c2oc3ccccc3c2n1`?
VACV Venus inh: -15.6%; NS1 function inh: -50.2%; HCV inhibitor: 10µM*; Pf growth 48h: 60.0%; Pf growth 96h: 26.6%

Results for C/C(CC(=O)Nc1ccc(Cl)c(C(F)(F)F)c1)=N\NC(=O)c1ccccc1O ?
VACV Venus inh: inconclusive; NS1 function inh: -22.0%; HCV inhibitor: -1.7%; VACV mCherry inh: 10µM*; Pf growth 48h: inconclusive; Pf growth 96h: inconclusive

What do the screens show for `CN(C)C(=O)c1ccc(-c2cncnc2NCc2cccs2)cc1`?
VACV Venus inh: 90.4%; VACV mCherry inh: 31.2%

What do the screens show for `CCn1cc(C2=NC(C)CO2)c2ccccc21` (configuration not stated)?
NS1 function inh: -4.8%; HCV inhibitor: inconclusive; Pf growth 96h: 28.4%

How did O=C(NCC1CCN(C(=O)c2ccc([N+](=O)[O-])cc2)CC1)C(=O)Nc1ccccc1 do in these assays?
VACV Venus inh: 6.8%; HCV inhibitor: -14.1%; VACV mCherry inh: -8.0%; Pf growth 48h: 2.6%; Pf growth 96h: 14.7µM*

What do the screens show for `O=C(N/N=C/c1ccc(OC(F)F)cc1)c1ccc(Br)cc1`?
VACV Venus inh: -14.4%; NS1 function inh: -0.2%; HCV inhibitor: 22.2%; VACV mCherry inh: inactive; Pf growth 48h: 24.4%; Pf growth 96h: 11.0%

What do the screens show for `Cc1cccc(C)c1NC(=O)CN1CCN(C(=O)CN2C(=O)NC3(CCCCC3C)C2=O)CC1` (configuration not stated)?
VACV Venus inh: -14.7%; HCV inhibitor: -29.8%; VACV mCherry inh: -2.9%; Pf growth 48h: 14.1%; Pf growth 96h: 12.9%

How did CCNC(=O)C1CC(=O)N(Cc2ccc(F)cc2)C(=Nc2ccc(OC)cc2)S1 (configuration not stated) do in these assays?
VACV Venus inh: -17.4%; NS1 function inh: -3.6%; HCV inhibitor: 27.5%; VACV mCherry inh: inactive; Pf growth 48h: 7.38µM*; Pf growth 96h: inconclusive

How did CN(C)S(=O)(=O)c1ccc(C(=O)Nc2ccccc2C(=O)O)cc1 do in these assays?
VACV Venus inh: -5.9%; NS1 function inh: -6.3%; HCV inhibitor: 5.6%; Pf growth 48h: -12.1%; Pf growth 96h: 13.1µM*

How did CN(CC(=O)Nc1ccc(Cl)c(C(F)(F)F)c1)C(=O)c1ccc(OCC2CCCO2)cc1 (configuration not stated) do in these assays?
VACV Venus inh: inconclusive; HCV inhibitor: 10µM*; VACV mCherry inh: inconclusive; Pf growth 48h: -0.6%; Pf growth 96h: inconclusive

Results for COC(=O)c1ccc2c(c1)C(C)(C)C(/C=C/c1ccccc1O)=[N+]2C ?
NS1 function inh: 8.5%; HCV inhibitor: 7.94µM*; Pf growth 48h: inconclusive; Pf growth 96h: inconclusive

What do the screens show for `O=C(NCc1cccnc1)c1ccc(-c2cc(Cl)ccc2Cl)o1`?
NS1 function inh: -8.5%; HCV inhibitor: inconclusive; Pf growth 48h: inconclusive; Pf growth 96h: 11.7µM*

How did O=c1c2c3c(sc2nc(N2CCNCC2)n1-c1cccc(Cl)c1)CCCCC3 do in these assays?
NS1 function inh: -2.2%; Pf growth 48h: inconclusive; Pf growth 96h: inconclusive

Results for O=C(Nc1ccc2oc(-c3cc(Br)ccc3Cl)nc2c1)c1ccc2ccccc2c1 ?
VACV Venus inh: -27.3%; VACV mCherry inh: inconclusive

Results for COC(=O)CN1C(=O)CSc2ncccc21 ?
VACV Venus inh: -12.1%; NS1 function inh: inconclusive; HCV inhibitor: -4.9%; Pf growth 48h: 19.0%; Pf growth 96h: 0.5%

How did CN(C)c1cc[n+](CC(=O)c2cccs2)cc1 do in these assays?
NS1 function inh: 42.4%; HCV inhibitor: inconclusive; Pf growth 48h: inconclusive; Pf growth 96h: inconclusive

Results for CCCNC(=O)C1CC(c2cccc(F)c2)=NO1 (configuration not stated) ?
VACV Venus inh: -14.9%; NS1 function inh: 2.8%; HCV inhibitor: 12.5%; VACV mCherry inh: -11.2%; Pf growth 48h: 58.4%; Pf growth 96h: 78.5%

Results for CCN(CC)C(=O)CC(c1ccc(OC)cc1)c1c(OC)cc(OC)c2ccc(=O)oc12 (configuration not stated) ?
VACV Venus inh: -9.2%; NS1 function inh: -4.3%; HCV inhibitor: 0.9%; VACV mCherry inh: -18.1%; Pf growth 48h: 10.4µM*; Pf growth 96h: inconclusive

Results for O=C(c1nn2c(C(F)(F)F)cc(-c3ccccc3)nc2c1Cl)N1CCOCC1 ?
VACV Venus inh: inconclusive; NS1 function inh: -12.6%; HCV inhibitor: -26.6%; VACV mCherry inh: -15.3%; Pf growth 48h: inconclusive; Pf growth 96h: -2.0%

What do the screens show for `Cc1ccc(NC(=O)Cn2c(=O)n(CCC(=O)NCc3ccc4c(c3)OCO4)c(=O)c3sccc32)c(C)c1`?
VACV Venus inh: -7.1%; VACV mCherry inh: -2.2%

Bioassay records (PubChem BioAssay)
